Efflux pump mplx: blocks antifungal efflux pumps in multiplex yeast assay. S. cerevisiae Candida pump triplex, Nile Red efflux. inhibition, % at 10 µM. 330,000 compounds, 0.44% hits. AID 485275;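 active means plate passing quality check with inhibition over a set limit, or well fluorescence over plate mean plus 4 SD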;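 further: Nile Red retained in pooled yeast measured as flow cytometry median fluorescence; 0% = buffer negative control and 100% = Enniatin B positive control; higher means more Nile Red kept so more efflux inhibition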
GRK2 inh: inhibitors of human GRK2 displacing RNA aptamer. bead flow cytometry, FAM-aptamer displacement from GRK2. inhibition of aptamer binding, % at 10 µM. 330,000 compounds, 0.59% hits. AID 488847;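 active means inhibition of aptamer binding above 40%, roughly 3 SD of noise, on plates passing a quality check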;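 further: median bead fluorescence of bound FAM aptamer so fluorescent compounds give negative values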
Rce1 inhib: inhibitors of yeast Ras-converting enzyme. yeast membranes, quenched prenylated peptide cleavage fluorescence. calls only. 290,000 compounds, 0.27% hits. AID 2563;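 active means fall in fluorescence gain of 50% or more versus controls, with final raw signal at or below 3038400; inconclusive means same 50% fall but final raw signal above 3038400; inactive means fall in fluorescence gain under 50%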;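 further: plate controls were neutral control wells for no effect and wells lacking membranes for full effect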
Target sequence (Q03530 whole entry, looked up): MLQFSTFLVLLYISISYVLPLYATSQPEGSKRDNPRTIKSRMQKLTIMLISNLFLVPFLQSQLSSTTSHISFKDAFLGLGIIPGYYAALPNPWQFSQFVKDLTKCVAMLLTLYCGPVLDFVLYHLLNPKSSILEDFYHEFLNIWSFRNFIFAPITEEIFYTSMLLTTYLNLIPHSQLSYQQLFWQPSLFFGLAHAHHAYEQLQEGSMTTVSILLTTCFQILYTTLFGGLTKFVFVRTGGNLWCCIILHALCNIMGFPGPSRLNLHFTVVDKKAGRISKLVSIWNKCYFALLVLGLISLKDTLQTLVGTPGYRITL
HDAC3 inh: human HDAC3 inhibition; O15379; recombinant HDAC3, fluorogenic peptide/trypsin coupled, fluorescence; inhibition, % at 8.3 µM; 320,000 compounds, 0.15% hits; in the data active means inhibition above about 26%, passing the limit was not always enough; inconclusive means no clear call, values can overlap the other calls
ALR H2O2 inh: blocks human ALR sulfhydryl oxidase activity; P55789; purified ALR, DTT oxidation, H2O2 HRP-luminol luminescence; inhibition, % (test concentration not listed); 290,000 compounds, 3.8% hits; AID 485317;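 active means mean replicate inhibition above about 79%, with every replicate also reaching it, limit read from the data; inconclusive means only one of the two criteria met; inactive means mean below limit and not every replicate reaching it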
Target sequence (P55789 whole entry, looked up): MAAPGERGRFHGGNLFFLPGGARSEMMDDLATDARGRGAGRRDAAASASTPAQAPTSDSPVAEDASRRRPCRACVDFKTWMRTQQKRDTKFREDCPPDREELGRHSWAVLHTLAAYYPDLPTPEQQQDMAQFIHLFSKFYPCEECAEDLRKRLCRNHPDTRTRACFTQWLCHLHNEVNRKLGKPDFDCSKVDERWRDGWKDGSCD
Rtt109 HAT inh: C. albicans Rtt109 histone acetyltransferase inhibition; Q5AAJ8; purified Rtt109/Vps75, ThioGlo CoA-SH fluorescence, 4 h; inhibition, % at 34.9 µM; 330,000 compounds, 0.16% hits;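 active means inhibition of at least 50% in every replicate; inconclusive means best replicate reaches 50% inhibition but some replicates fall short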
The depositor's hits bear a star. Sampled rows, rich in hits. Any-hit rate of the full collection: about 4.5%.

`Cc1oc(-c2cccc(Cl)c2)nc1CS(=O)(=O)CC(=O)NC1CC1` gave Efflux pump mplx 0, GRK2 inh 0, Rce1 inhib inactive, HDAC3 inh 0, ALR H2O2 inh 90* and Rtt109 HAT inh 1.
For COc1ccccc1OCC(=O)Sc1ccc(C)cc1 the results were Efflux pump mplx 0, GRK2 inh 0, Rce1 inhib inactive, HDAC3 inh 6, ALR H2O2 inh 98* and Rtt109 HAT inh -1.
For CCc1nc(SCc2ccc(OCC(C)C)cc2)n[nH]1 the results were Efflux pump mplx 0, GRK2 inh 0, Rce1 inhib inactive, HDAC3 inh 9, ALR H2O2 inh -4 and Rtt109 HAT inh 0.
Screening CC1C/C(=N/NC(=O)c2ccc(CSc3nc4ccccc4[nH]3)cc2)CC(C)(C)C1 (centres undefined) returned Efflux pump mplx 0, GRK2 inh 0, Rce1 inhib inactive, HDAC3 inh 1, ALR H2O2 inh -47 and Rtt109 HAT inh -5.
`COc1cc(/C=c2\sc3n(c2=O)CCCN=3)ccc1O` gave Efflux pump mplx 0, GRK2 inh 3, Rce1 inhib inactive, HDAC3 inh 1, ALR H2O2 inh 99* and Rtt109 HAT inh 11.
O=C(OCC(=O)N1CCCC1=O)C1COc2ccccc2O1 (centres undefined) was read as Efflux pump mplx 0, GRK2 inh 4, Rce1 inhib inactive, HDAC3 inh 0, ALR H2O2 inh -10 and Rtt109 HAT inh 3.
Cc1ccc(/C(O)=C/C(=O)C(=O)NC23CC4CC(CC(C4)C2)C3)cc1 was read as Efflux pump mplx 0, GRK2 inh 0, Rce1 inhib inactive, HDAC3 inh 1, ALR H2O2 inh 2 and Rtt109 HAT inh -12.
`Cc1nc(N/N=C/c2cccc(F)c2)cc(N2CCOCC2)n1` gave Efflux pump mplx 0, GRK2 inh 2, HDAC3 inh 12, ALR H2O2 inh 6 and Rtt109 HAT inh -10.
For O=C(COC(=O)C1CCC1)NCc1ccc(Cl)cc1Cl the results were Efflux pump mplx 0, GRK2 inh 0, Rce1 inhib inactive, HDAC3 inh 0, ALR H2O2 inh 0 and Rtt109 HAT inh -4.
For COc1cc(/C=N/NC(=O)c2ccc(NS(=O)(=O)c3cccs3)cc2)cc(OC)c1O the results were Efflux pump mplx 0, GRK2 inh 0, HDAC3 inh -3, ALR H2O2 inh 98* and Rtt109 HAT inh -2.
`Cc1ccc(C2Nc3ccccc3NC3=C2C(=O)CC(C)(C)C3)c(O)c1` (centres undefined) gave Efflux pump mplx 0, GRK2 inh 0, HDAC3 inh -2, ALR H2O2 inh 63 and Rtt109 HAT inh -7.
For COc1ccc(N2CCN(C(=O)c3c(Cl)cnn3C)CC2)cc1 the results were Efflux pump mplx 0, GRK2 inh 2, Rce1 inhib inactive, HDAC3 inh 3, ALR H2O2 inh 99* and Rtt109 HAT inh -3.
COc1ccc(/C=N/Nc2ccc(C(=O)O)cc2)cc1Br was read as Efflux pump mplx 0, GRK2 inh 0, Rce1 inhib inactive, HDAC3 inh 4, ALR H2O2 inh 99* and Rtt109 HAT inh -1.
Screening O=C1C2C3CCC(C3)C2C(=O)N1Cc1ccccc1 (centres undefined) returned Efflux pump mplx 0, GRK2 inh 0, Rce1 inhib inactive, HDAC3 inh 1, ALR H2O2 inh -2 and Rtt109 HAT inh 2.
Screening CCCN(C(=O)CSc1nc2ccccc2n1CC)C1CCS(=O)(=O)C1 (centres undefined) returned Efflux pump mplx 0, GRK2 inh 1, Rce1 inhib inactive, HDAC3 inh -1, ALR H2O2 inh -58 and Rtt109 HAT inh 0.
`Brc1ccccc1-n1nnc(-c2nccs2)n1` gave Rce1 inhib inactive, HDAC3 inh -3, ALR H2O2 inh -6 and Rtt109 HAT inh 5.
`Cc1ccc(C)c(-n2ccnc2SCC(=O)Nc2cccc(S(=O)(=O)NC3=NCCC3)c2)c1` gave Efflux pump mplx 0, GRK2 inh 0, HDAC3 inh 1, ALR H2O2 inh -4 and Rtt109 HAT inh 2.
For Cn1c(SCC(=O)c2cc3ccccc3o2)nnc1-c1ccccc1 the results were Efflux pump mplx 0, GRK2 inh 5, Rce1 inhib inactive, HDAC3 inh -1, ALR H2O2 inh 97* and Rtt109 HAT inh -4.
CN(Cc1ccccc1)CC1C2CCC(C2)C1O (centres undefined) was read as Rtt109 HAT inh 6.
Screening C=C(C1=CCN(S(=O)(=O)C(C)(C)C)[C@@H]1CCO)c1ccccc1 returned Rtt109 HAT inh 2.
Cc1cc(C)nc(NS(=O)(=O)c2ccc(NC(=O)c3ccc(O)cc3O)cc2)n1 was read as Efflux pump mplx 0, GRK2 inh 1, Rce1 inhib inactive, HDAC3 inh -24, ALR H2O2 inh 99* and Rtt109 HAT inh -12.
`CC(=O)OC1=C(O)C(=O)c2ccccc2C1=O` gave Efflux pump mplx 0, GRK2 inh 2, Rce1 inhib active, HDAC3 inh 1 and ALR H2O2 inh -12.
For CCC(C)NC(=O)c1ccccc1NC(=O)c1ccc(CSc2ccc(C)cc2)cc1 (centres undefined) the results were Efflux pump mplx 0, GRK2 inh 3, Rce1 inhib inactive, HDAC3 inh 2, ALR H2O2 inh 99* and Rtt109 HAT inh 0.
O=C(c1ccccc1)n1nc(-c2ccccc2)nc1NCc1ccco1 was read as Efflux pump mplx 0, GRK2 inh 0, Rce1 inhib inactive, HDAC3 inh 38*, ALR H2O2 inh 32 and Rtt109 HAT inh 4.
CCOc1ccc(C(=O)CC(NCc2cccs2)C(=O)O)cc1 (centres undefined) was read as Efflux pump mplx 0, GRK2 inh 0, Rce1 inhib inactive, HDAC3 inh 4, ALR H2O2 inh 97* and Rtt109 HAT inh inconclusive.
Screening CC1CCCC(C)N1C(=O)COc1ccc(F)cc1 (centres undefined) returned Efflux pump mplx 0, GRK2 inh 0, Rce1 inhib inactive, HDAC3 inh 3, ALR H2O2 inh -10 and Rtt109 HAT inh -5.
Screening CN(C)N=Nc1ccc(-c2cn(Cc3ccccc3)cn2)cc1 returned Efflux pump mplx 0, GRK2 inh 1, Rce1 inhib inactive, HDAC3 inh 2, ALR H2O2 inh 1 and Rtt109 HAT inh -7.
O=C(CSc1nnc(CNC(=O)c2cccs2)o1)Nc1cccc(Cl)c1 was read as Efflux pump mplx 0, GRK2 inh 1, Rce1 inhib inactive, HDAC3 inh -12, ALR H2O2 inh 98* and Rtt109 HAT inh 0.
For CCCc1cc(=O)[nH]c(SCC(=O)Nc2cc(S(=O)(=O)N(CC)c3ccccc3)ccc2Cl)n1 the results were Efflux pump mplx 0, GRK2 inh 0, HDAC3 inh 0, ALR H2O2 inh 2 and Rtt109 HAT inh 11.

Screening results as filed in PubChem BioAssay.
